Screening data as filed in PubChem BioAssay.
TDP1 inh: inhibitors of human tyrosyl-DNA phosphodiesterase TDP1; recombinant TDP1, AlphaScreen DNA substrate cleavage; Potency, µM (doses to about 130 µM), without a hit: at the top dose activity change, negative = inhibition, actives largely listed as inhibitors; 350,000 compounds, 0.28% hits; Q9NUW8; AID 485290; further: on the % scale 0 is the no-effect control and ±100 the full control effect; nearly all actives have a fitted effect of over 40% in size
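Recombinant E. coli-expressed Tdp1 (1 nM) preincubated with compound 15 min at RT, then 5'-biotin/3'-phosphotyrosine-FITC DNA substrate (15 nM) added for 5 min. AlphaScreen beads (10 ug/ml) added, 10 min RT; tyrosine-FITC cleavage read as signal loss.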
ClpP mod: qHTS Assay for Activators of ClpP; purified B. subtilis ClpP, FRET peptide cleavage, 20 min; Potency, µM (highest dose often 57.5 µM), for the others: at the highest dose activity change, negative = active; 340,000 compounds, 1.9% hits; AID 651965, 2013; active means well fitted falling curve with a large enough effect; inconclusive means small, poorly fitted or top-dose-only effect; inactive means no such curve, though single readings can be large or run the other way; further: the source files actives as falling curves though it sought activators and does not explain the sign; nearly all actives have a fitted effect of over 65% in size
Target sequence (P80244 whole entry, looked up): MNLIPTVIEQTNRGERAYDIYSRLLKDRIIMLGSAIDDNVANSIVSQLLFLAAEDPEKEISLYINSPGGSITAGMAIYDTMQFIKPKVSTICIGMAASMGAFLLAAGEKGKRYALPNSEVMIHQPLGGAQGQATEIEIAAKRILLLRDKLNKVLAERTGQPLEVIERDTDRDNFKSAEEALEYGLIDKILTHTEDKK
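FRET quenching reversal measured ClpP activation: 10 microg/mL B. subtilis ClpP at pH 8 with the FRET-FV decapeptide, read at 430 nm after 320 nm excitation. The 20-min minus 0-min signal was scaled between DMSO/no-enzyme wells and ADEP (5.8 microM final).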
DT40 TDP1 no CPT: qHTS for Inhibitors of human tyrosyl-DNA phosphodiesterase 1 (TDP1): qHTS in cells in absence of CPT | DT40 Tdp1-/- hTDP1 cells, no CPT, ATP luminescence, 48 h | Potency, µM (titrated, usually from 46.2 µM), for the others: at the highest dose activity change, negative = growth inhibition, usual class: inhibitors | 420,000 compounds, 15% hits; further: on the % scale 0 is the no-effect control and ±100 the full control effect; nearly all actives have a fitted effect of over 55% in size
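Chicken DT40 Tdp1-/- cells stably complemented with human TDP1 were seeded at 400 cells/well with DMSO in place of 20 nM camptothecin. After compound pinning, cells grew at least 48 hr at 37 °C; viability read by CellTiter-Glo luminescence.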
TDP1 cell CPT: growth inhibition of DT40 Tdp1-/-;hTDP1 cells with camptothecin (screen for TDP1 inhibitors); chicken DT40 Tdp1-/-;hTDP1 cells + 20 nM CPT, ATP luminescence, 48 h; Potency, µM (titrated, usually from 46.2 µM), without a hit: at the top dose activity change, negative = growth inhibition, hits mostly inhibitors; 420,000 compounds, 12% hits; AID 686979; further: on the % scale 0 is the no-effect control and ±100 the full control effect; nearly all actives have a fitted effect of over 55% in size
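Chicken DT40 Tdp1-/- cells stably complemented with human TDP1 were seeded at 400 cells/well in medium containing 20 nM camptothecin, exposed to pin-transferred compounds, and grown at 37 °C for at least 48 hr. Viability was read as ATP luminescence.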
Starred values were filed as active, the others as inactive; [ ] = another dose, or the depositor's remark. In the library only some 17% were active in any assay of this set; here they are far more common. Unless noted, the call rests on the fitted dose curve; in most records, active means well fitted curve in the direction sought with a large enough effect; inconclusive means small, poorly fitted or top-dose-only effect, or another doubt; inactive means no such curve, though single readings can be large; an effect the other way counts as inactive or inconclusive. Potency means the concentration at half of the fitted maximal effect.

Screening N#C/C(=N/Nc1ccccc1[N+](=O)[O-])C(N)=S returned TDP1 inh 8%, DT40 TDP1 no CPT inconclusive and TDP1 cell CPT -28%.
For Cc1cccc(Cn2c(=O)c3c(nc4n3CCN4Cc3ccco3)n(C)c2=O)c1 the results were TDP1 inh -2%, ClpP mod -1%, DT40 TDP1 no CPT 21µM* and TDP1 cell CPT 21µM*.
COc1cccc2sc(=NC(=O)CCS(=O)(=O)c3ccc(C)cc3)n(C)c12 was read as ClpP mod 3.2µM*, DT40 TDP1 no CPT 21µM* and TDP1 cell CPT inconclusive.
Cc1ccc(CN2CCN(C3CCN(C(=O)OC(C)(C)C)CC3)C(=O)C2=O)cc1 was read as TDP1 inh 6%, ClpP mod 0%, DT40 TDP1 no CPT -6% and TDP1 cell CPT -21%.
For O=C(CNC(=O)c1ccccc1F)OCCOc1cccc(Cl)c1 the results were TDP1 inh 0%, DT40 TDP1 no CPT -28% and TDP1 cell CPT 10%.
For COc1cc2ccccc2cc1C(=O)Nc1ccc(N2CCN(C(=O)C(C)C)CC2)cc1 the results were TDP1 inh 7%, ClpP mod 1%, DT40 TDP1 no CPT 10µM* and TDP1 cell CPT 16µM*.
For O=C(Nc1ccc(Cl)cc1)c1ccc2c(c1)N(Cc1ccccc1)C(=O)c1ccccc1S2(=O)=O the results were TDP1 inh 1%, ClpP mod -9%, DT40 TDP1 no CPT 23µM* and TDP1 cell CPT 16µM*.
CCOCCCNC(=O)C1CCCCN1S(=O)(=O)c1ccc(F)cc1 (centres undefined) was read as TDP1 inh 6%, ClpP mod -1%, DT40 TDP1 no CPT -16% and TDP1 cell CPT -6%.
`COc1ccc(NC(=O)C[C@H]2C(=O)N(c3ccc(OC)cc3)C[C@@H]2CSC)cc1` gave ClpP mod 1%, DT40 TDP1 no CPT inconclusive and TDP1 cell CPT -23%.
`Cc1ccccc1CNC(=O)c1csc([C@@H]2O[C@H](CO)[C@@H](O)[C@H]2O)n1` gave ClpP mod 0%, DT40 TDP1 no CPT inconclusive and TDP1 cell CPT inconclusive.
Screening Cc1cc(/C=C2/SC(=S)N(c3cccc(Cl)c3)C2=O)c(C)n1-c1cccnc1 returned ClpP mod 1%, DT40 TDP1 no CPT 2.1µM* and TDP1 cell CPT 2.6µM*.
Screening O=S(=O)(Nc1cc(S(=O)(=O)N2CCOCC2)ccc1NCC1CCCO1)c1ccc(F)cc1 (centres undefined) returned TDP1 inh 3%, ClpP mod -1%, DT40 TDP1 no CPT inconclusive and TDP1 cell CPT -15%.
CC(=O)c1sc(NC(=O)c2c(-c3ccccc3)c(-c3ccccc3)nn(C)c2=O)nc1C was read as TDP1 inh 0%, ClpP mod 0%, DT40 TDP1 no CPT 0.52µM* and TDP1 cell CPT 0.41µM*.
Screening Cc1cnc(-n2ncc(C(=O)N(C)CCc3ccccn3)c2-c2cccs2)nc1-c1ccc(F)cc1 returned DT40 TDP1 no CPT 12µM* and TDP1 cell CPT -14%[9.04 µM].
For O=C(c1ccc(Cl)cc1)C1CCCN(C(=O)/C=C/c2ccccn2)C1 (centres undefined) the results were TDP1 inh 8%, ClpP mod 0%, DT40 TDP1 no CPT 21µM* and TDP1 cell CPT 23µM*.
Screening CC(C)(C)CC(=O)Nc1nnc2n1CCS2 returned TDP1 inh 8%, ClpP mod 0%, DT40 TDP1 no CPT 2% and TDP1 cell CPT -22%.
`CCc1nn(CC(=O)NCCCN2CCOCC2)c(=O)c2cc3c(OC)cccc3n12` gave ClpP mod 4%, DT40 TDP1 no CPT 27% and TDP1 cell CPT -14%.
For CN1CCc2nc3sc(C(=O)Nc4c(F)cccc4F)c(N)c3cc2C1 the results were TDP1 inh 6%, ClpP mod -10%, DT40 TDP1 no CPT inconclusive and TDP1 cell CPT inconclusive.
For COC[C@H]1CCCN1c1ccc2c(c1)O[C@H](COCc1ccccc1)CN([C@@H](C)c1ccccc1)S2(=O)=O the results were ClpP mod -28%, DT40 TDP1 no CPT 16µM* and TDP1 cell CPT inconclusive.
`CCOC(=O)c1ccc(S(=O)(=O)NNC(=O)c2ccc3c(c2)nc(C)n3CC)cc1` gave TDP1 inh -3%, ClpP mod 0%, DT40 TDP1 no CPT 8% and TDP1 cell CPT 3%.
